Reference: PubChem BioAssay AID2551 (National Center for Advancing Translational Sciences (NCATS), 2010)
The campaign covered roughly 310,000 compounds. About 17,000 (5.5%) were called active. Roughly 11% stayed inconclusive and do not appear here. What follows is part of a selection rich in actives, with near analogues and random picks from the rest. A call without a number means that no potency is given here. Values without a mark were called inactive. Calls follow the shape of the dose curve; as a rule, active = well fitted inhibition curve with a large enough effect; inconclusive = small, poorly fitted or top-dose-only effect, or effect the other way; inactive = no such curve, though single readings can be large or run the other way.

target: Nuclear receptor ROR-gamma (Mus musculus) (UniProt P51450); test: qHTS for inhibitors of ROR gamma transcriptional activity; details: Drosophila S2 Gal4-RORgamma UAS-luciferase reporter, 20 h; series mostly up to 53.6 µM; also: nearly all actives have a fitted effect of over 60% in size
Excerpt: NIH Molecular Libraries Probe Production Network [MLPCN] NIH Chemical Genomics Center [NCGC] MLPCN Grant: R03 DA026211-01 Assay Provider: Dan Littman, New York University Assay Overview: The retinoic acid-related orphan receptor (ROR) gamma is a transcription factor that has a central role in the differentiation of Th17 cells, a subset of T helper cells that secrete the inflammatory cytokines IL-17, IL-17F, and IL-22. Th17 cells have been implicated in graft versus host disease, autoimmune disease and asthma. ROR gamma is induced in naive T helper cells in the presence of TGF-beta combined with IL-6, IL-21, or IL-23, and thereafter directs the expression of the Th17 lineage cytokines. To study the mechanism of action of ROR gamma, an insect cell-based assay was screened. This Drosophila Schneider cell line was stably transfected with two vectors: a gene expressing a fusion of the Gal4 DNA binding domain and ROR gamma transactivation domain under the control of the metallothionine promoter and a Photinus luciferase reporter regulated by the Gal4 binding site enhancer, UAS. […] Small molecule inhibitors of ROR gamma activity are detected by a decrease in luciferase reporter activity.
Assay Protocol Summary: For screening, 600 cells in 4 uL/well were dispensed into white solid 1536-well plates (Grenier) using a solenoid-based dispenser. Following transfer of 23 nL compound or DMSO vehicle by a pin tool, the plates were incubated 1 hr at ambient temperature, and 1 uL/well copper sulfate (700 uM final concentration) was added. The plates were centrifuged 15 s at 1000 RPM and incubated 20 hr at ambient temperature. After addition of 1.5 uL Photinus luciferase detection reagent, the plates were incubated 10 min at ambient temperature and then read by an ViewLux (Perkin Elmer) to detect luminescence. Keywords: NIH Roadmap, MLPCN, MLI, MLSMR, qHTS, NCGC, qHTS, nuclear hormone receptor, retinoic acid-related orphan receptor, ROR gamma
Potency is read from the fitted curve at half-maximal effect.

Sequence of Nuclear receptor ROR-gamma (Mus musculus) (P51450 whole entry, looked up, the tested form may be a part): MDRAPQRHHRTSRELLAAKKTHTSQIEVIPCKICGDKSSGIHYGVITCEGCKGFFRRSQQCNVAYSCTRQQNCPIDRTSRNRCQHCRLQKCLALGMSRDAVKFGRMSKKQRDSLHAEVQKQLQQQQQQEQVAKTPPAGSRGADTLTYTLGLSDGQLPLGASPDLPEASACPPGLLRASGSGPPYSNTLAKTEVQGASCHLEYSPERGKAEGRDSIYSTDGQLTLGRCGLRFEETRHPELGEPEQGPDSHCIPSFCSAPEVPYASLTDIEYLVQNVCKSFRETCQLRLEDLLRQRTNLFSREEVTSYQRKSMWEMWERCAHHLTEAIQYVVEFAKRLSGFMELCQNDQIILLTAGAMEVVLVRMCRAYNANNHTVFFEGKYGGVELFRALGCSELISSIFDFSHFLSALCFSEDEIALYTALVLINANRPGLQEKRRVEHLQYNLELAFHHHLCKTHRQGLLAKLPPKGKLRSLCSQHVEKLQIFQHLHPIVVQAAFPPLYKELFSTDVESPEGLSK

SMILES	Potency	activity change, negative = inhibition
COc1cccc(C2CC(c3cccs3)=NN2C(=O)CSC2=NCCS2)c1OC (stereo not drawn)	inactive	
Cc1ccc(C(=O)NCCN2CCOCC2)cc1C	inactive	
COc1ccc(C2=NN(c3nc4ccccc4s3)C(=O)C2)cc1	5.62 µM (active)	
CCN(CC)CCn1c(/N=C/c2cc(Br)ccc2O)nc2ccccc21	3.98 µM (active)	
COC(=O)c1ccc(NC(=O)CSc2nnc(C3CC3)n2C)cc1	inactive	
CN(CCOc1ccccc1)Cc1nc2cc(Cl)ccc2c(=O)[nH]1	4.47 µM (active)	
COc1cc(Cl)ccc1OCc1cc(C(=O)N2CC[C@@H]3CCCC[C@H]3C2)no1	inactive	
CCOCCCN(C)C1CCN(C(=O)c2oc3ccccc3c2NC(=O)Cc2cccc([N+](=O)[O-])c2)CC1	inactive	
COc1ccnc2c1c(=O)n(Cc1cccc(F)c1)c(=O)n2C	inactive	
CC(=O)Nc1ccc(S(=O)(=O)NC2Cc3ccccc3C2)cc1	inactive	
O=C(Nc1ccccc1-c1ccccc1)c1ccccc1[N+](=O)[O-]	inactive	
Cc1cc(C)c2c(Cn3ccnc3)cc(=O)oc2c1	inactive	
CC/C(O)=C1\C(=O)CC(C)(C)CC1=NCCc1nc2ccccc2[nH]1	inactive	
O=C(COc1ccc([N+](=O)[O-])cc1)Nc1cccc(C(=O)Nc2ccccc2C(=O)O)c1	inactive	
CC(C)c1cc(C(=O)N/N=C/c2ccoc2)c(O)c(C(C)C)c1	5.62 µM (active)	
CCOC(=O)NNC(=O)c1ccc(Cl)cc1	inactive	
COc1ccc(N(CC(=O)Nc2cccc3ccccc23)S(C)(=O)=O)c(OC)c1	inactive	
Cc1nn(-c2ccccn2)c2c1C(c1ccncc1)C1=C(CC(C)(C)CC1=O)N2 (stereo not drawn)	inactive	
COc1ccccc1CCNS(=O)(=O)c1cc2c3c(c1)C(C)C(=O)N3CCC2 (stereo not drawn)	inactive	
NC(=O)CSc1c[nH]c2ccccc12	inactive	
CCC(=O)Nc1ccc(S(=O)(=O)Nc2c(NC)c3ccccc3oc2=O)cc1	inactive	
S=C(NCc1ccc(Cl)cc1)NC12CC3CC(CC(C3)C1)C2	2 µM (active)	

SMILES	Potency	activity change, negative = inhibition
O=C(CC(=O)N/N=C\c1ccc(F)cc1)NCCc1ccccc1	inactive	
COc1cc2c(C(=O)N(C)c3cc(Cl)ccc3OC)cn(C)c(=O)c2cc1OC	inactive	
Cn1nccc1NC(=O)Nc1ccc(OC(F)(F)F)cc1	inactive	
Cc1ccc(NC(=O)Cn2nc(C)c3ccccc3c2=O)c(C)c1	inactive	
COc1ccc(CCN2C(=O)c3[nH]nc(-c4ccccc4O)c3C2c2ccc(C)cc2)cc1OC (stereo not drawn)	inactive	
O=C(N/N=C/c1cccc(OC(=O)c2ccc([N+](=O)[O-])cc2)c1)c1cccnc1	inactive	
Cc1cccc(N2CCN(C(=O)/C=C/c3ccco3)CC2)c1C	inactive	
COc1cc(OC)cc(C(=O)Nc2ccc(S(=O)(=O)Nc3cc(C)on3)cc2)c1	inactive	
c1ccc2cc3c(NCCN4CCOCC4)ccnc3cc2c1	11.2 µM (active)	
Cc1ccc(S(=O)(=O)NNC(=O)Nc2cccc3ccccc23)cc1	inactive	
Cc1cc(=O)cc(C)n1-c1ccc(Cl)c(Cl)c1	inactive	
CCCCN(CCCC)CCNC(=O)CN1C(=O)COc2ccc(S(=O)(=O)N3CCOCC3)cc21	inactive	
O=C1/C(=C\c2ccsc2)NC(=S)N1c1ccccc1	7.08 µM (active)	
COc1ccc(NC(=O)CN2C(=O)CSc3ccc(S(=O)(=O)N4CCC(C)CC4)cc32)cc1	inactive	
CN(Cc1ccccc1)C(=O)CSc1nc2ccccc2[nH]1	inactive	
CC(NC(=S)Nc1ccccc1)C1COc2ccccc2O1 (stereo not drawn)	6.31 µM (active)	
C/C(=N/NC(=O)c1ccc(NC(=O)c2ccc(F)cc2)cc1)c1ccccc1	inactive	
COc1ccc(CN2C(=O)C(C)S/C2=N/N=C/c2ccco2)cc1 (stereo not drawn)	inactive	
O=C(c1cc(COc2ccc(F)c(F)c2)on1)N1CCOCC1	inactive	
CC(C)c1nc2ccc(C(=O)O)cc2[nH]1	8.91 µM (active)	
O=C(O)c1ccccc1NC(=O)c1ccccc1-c1ccccc1C(=O)O	inactive	
Cc1ccc(C)c(NC(=O)CCC(=O)NNC(=O)c2cccs2)c1	inactive	

SMILES	Potency	activity change, negative = inhibition
COc1ccc(S(=O)(=O)NC(C)C(=O)NCc2ccncc2)cc1Cl (stereo not drawn)	inactive	
COc1ccccc1CNc1nc(-c2c(C)noc2C)nc2ccccc12	inactive	
CCc1nnc(NC(=O)c2ccc(S(=O)(=O)NC3CCCCC3)cc2)s1	inactive	
CC(=O)Nc1ccc(S(=O)(=O)Oc2ccc(Br)cc2C(=S)N2CCOCC2)cc1	inactive	
O=C(c1ccc(Cl)c(S(=O)(=O)N2CCCCC2)c1)N1CCCCCC1	inactive	
COC(=O)c1cc(OC)c(OC)cc1NC(=O)CSc1ccc(C)cc1	inactive	
CCOC(=O)/C(=N\Nc1ccccc1[N+](=O)[O-])c1csc(Nc2ccccc2)n1	11.2 µM (active)	
CN(C)CCCN(C(=O)c1ccc(S(=O)(=O)N2CCCCCC2)cc1)c1nc2ccc(Br)cc2s1	2.82 µM (active)	
CCOC(=O)N1CCN(Cc2nc(Cc3cccc(C(F)(F)F)c3)no2)CC1	inactive	
Cc1ccc(C(=O)NC23CC4CC(CC(C4)C2)C3)c(Cl)c1	inactive	
Cc1ccccc1CN1CCC(C(=O)Nc2ccc(Oc3cccnc3)cc2)CC1	inactive	
CSCCC(NS(=O)(=O)c1ccc(C)cc1)C(=O)NCCc1c[nH]c2ccccc12 (stereo not drawn)	inactive	
O=C1/C(=C\c2cccnc2)CN(Cc2ccccc2)C/C1=C\c1cccnc1	6.31 µM (active)	
CC1Sc2ccc(S(=O)(=O)CCC(=O)NCc3ccccc3Cl)cc2NC1=O (stereo not drawn)	inactive	
Cc1nn(-c2ccccc2)c(Cl)c1/C=C/C(=O)c1ccc(O)cc1	inactive	
CCC(C)[C@H](NC(=O)N1CCn2c1nc1ccccc12)C(=O)NCc1ccc(OC)cc1 (stereo partly drawn)	inactive	
CN(C)S(=O)(=O)c1cc(NC(=O)CN2C(=O)NC3(CCCc4ccccc43)C2=O)ccc1Cl (stereo not drawn)	inactive	
NC(=O)CN1CCCC1c1ccc2c(c1)OCCO2 (stereo not drawn)	inactive	
S=C(c1ccccc1)N1CCCC1	inactive	
Cc1ccccc1NC(=S)Nc1cccc([N+](=O)[O-])c1	inactive	
COc1ccccc1/C=C/C(=O)NC(=S)N1CCOCC1	7.08 µM (active)	
CCCC[C@H]1COCCS(=O)(=O)N1Cc1cccc(Cl)c1	inactive	

SMILES	Potency	activity change, negative = inhibition
Cn1nnc(NC(=S)NC(=O)c2ccccc2)n1	3.55 µM (active)	
Cc1ccc(NC(=O)c2ccn(C(=O)Nc3ccccc3)n2)c(C)c1	inactive	
CC1CCCC(C)N1C(=O)CSc1nnnn1C1CCCC1 (stereo not drawn)	inactive	
CN(C)c1ccc(/C=N/Nc2cc(N3CCOCC3)nc(N3CCOCC3)n2)cc1	inactive	
C=CCn1c(SCC(=O)NCCCO)nc2sc3c(c2c1=O)CCC3	inactive	
Cn1c(-c2sccc2OCc2cccc(C(F)(F)F)c2)n[nH]c1=S	4.47 µM (active)	
O=C(NC1CCN(C(=S)Nc2ccc(Cl)cc2)CC1)C1CCCCC1	inactive	
O=c1nc(N/N=C/c2ccco2)cn[nH]1	inactive	
Cc1ccc(S(=O)(=O)N(C)C)cc1NC(=O)C1Cc2ccccc2CN1C(=O)c1ccco1 (stereo not drawn)	inactive	
O=C(CN(c1cc(C(F)(F)F)ccc1Cl)S(=O)(=O)c1ccccc1)NCc1cccnc1	inactive	
COC(=O)CSc1nccc(-c2cccs2)n1	inactive	
CNC(=O)[C@]1(C(F)(F)F)C[C@H](CCc2ccccc2)CCCO1	inactive	
COc1ccc(NC2CCCN(C(=O)c3ccncc3)C2)cc1 (stereo not drawn)	inactive	
COc1ccc(-c2oc3ncn(Cc4ccco4)c(=N)c3c2-c2ccc(OC)cc2)cc1	12.6 µM (active)	
CCc1ccc(NC(=O)Cn2nnc(C(=O)NCc3ccc4c(c3)OCO4)c2N)cc1	inactive	
NS(=O)(=O)c1cccc(NC(=O)CC23CC4CC(CC(Br)(C4)C2)C3)c1	inactive	
O=C(CC(O)(C(F)(F)F)C(F)(F)F)Nc1ccc(Cl)c(Cl)c1	5.01 µM (active)	
COC(=O)Cc1[nH]n(-c2nc3ccccc3s2)c(=O)c1C(C)=Nc1ccc(OC)cc1	inactive	
CCOC(=O)c1ccc2[nH]c3c(c2c1)CCCC3NC=O (stereo not drawn)	inactive	
COc1ccc(/C=C2/S/C(=N/N=C3\CC4CCC3(C)C4(C)C)NC2=O)cc1 (stereo not drawn)	10 µM (active)	
CC1(C)Cc2c(cnn2-c2cccc(F)c2)C(NC(=O)c2cc[n+]([O-])cc2)C1 (stereo not drawn)	inactive	
c1ccc(CCN2CN=C(Nc3nc4ccccc4o3)NC2)cc1	inactive	

SMILES	Potency	activity change, negative = inhibition
Cc1cc(=O)oc2c(C)c(OC(C)C(=O)NC3CCN(Cc4ccccc4)CC3)ccc12 (stereo not drawn)	inactive	
CCOC(=O)c1sc(NC(=O)c2sc(C)nc2C)nc1C	inactive	
Cc1ccc(NC(=O)C2CC2c2ccccc2)cc1 (stereo not drawn)	inactive	
Cc1ccc(CNC(=O)[C@@H](NC(=O)Cc2ccccc2)C(C)C)cc1	inactive	
O=S(=O)(NC1CC1)c1ccc(Cl)cc1		30.8% [at 1.91 µM]
Cc1cccc(OCC(=O)Nc2ccc(C(=O)O)cc2NC(=O)COc2cccc(C)c2)c1	inactive	
Cc1nn(-c2ccccc2)c(Cl)c1/C=N/NC(=O)c1nn(C)cc1[N+](=O)[O-]	inactive	
COc1ccc(C(=O)NCCCN2CCOCC2)cc1Br	inactive	
COc1ccc(NC(=O)C2CCC(CNC(=O)[C@@H]3Cc4ccccc4CN3)CC2)cc1 (stereo partly drawn)	inactive	
COc1ccc(-c2cn[nH]c2-c2ccc(OC)cc2)cc1	inactive	
Cc1cc(-c2ccc(S(=O)(=O)N3CCN(c4cccc(C(F)(F)F)c4)CC3)s2)on1	inactive	
CC(C)n1c(=O)[nH]c2cc(C(=O)Nc3ccccc3)ccc21	7.94 µM (active)	
COc1cccc(N2C(=O)CN(Cc3ccccc3)C2=S)c1	inactive	
CCOC(=O)c1c(-c2cccc(C)c2)csc1NC(=O)c1c(-c2ccccc2)noc1C	inactive	
COc1ccccc1CNC(=O)C1CCN(S(=O)(=O)c2ccc3c(c2)CC(C)N3C(=O)C2CC2)CC1 (stereo not drawn)	inactive	
CCc1ccc(-c2nn(-c3ccccc3)cc2CSC(=N)N)cc1	11.2 µM (active)	
COc1ccc(CSc2nnnn2-c2ccc(C(=O)O)cc2)cc1	inactive	
CN(C)CCCN(C(=O)COc1ccccc1)c1nc2c(Cl)cccc2s1	inactive	
COCCn1c(SCC(=O)Nc2nc(C)cs2)nnc1C(C)C	inactive	
O=C(COc1ccc2c3c(c(=O)oc2c1)CCCC3)NCC(O)c1ccccc1 (stereo not drawn)	inactive	
